Rtt109 HAT inh – blocks Candida albicans Rtt109/Vps75 acetyltransferase activity; Q5AAJ8; purified Rtt109/Vps75, ThioGlo CoA-SH fluorescence, 4 h; inhibition, % at 34.9 µM; 330,000 tested, 0.16% active; AID 540336;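 active = inhibition of at least 50% in every replicate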
Target sequence (Q5AAJ8 whole entry, looked up): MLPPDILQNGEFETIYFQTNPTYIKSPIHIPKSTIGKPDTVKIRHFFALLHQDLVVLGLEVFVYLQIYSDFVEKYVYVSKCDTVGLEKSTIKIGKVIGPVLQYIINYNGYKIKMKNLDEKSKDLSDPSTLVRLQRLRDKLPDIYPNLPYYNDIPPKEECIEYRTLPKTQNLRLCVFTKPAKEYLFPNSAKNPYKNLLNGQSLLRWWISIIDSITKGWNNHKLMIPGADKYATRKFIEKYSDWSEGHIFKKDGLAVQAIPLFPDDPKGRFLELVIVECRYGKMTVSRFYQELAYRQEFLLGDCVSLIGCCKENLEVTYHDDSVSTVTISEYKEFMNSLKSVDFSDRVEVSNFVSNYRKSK
CDK5 p35 inh – CDK5/p35 (human) kinase inhibition; inhibition, % at 10 µM; Recombinant CDK5/p35, ADP-Glo luminescence, 60 min; Q00535+Q15078; 330,000 tested, 0.01% active; AID 488839;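 active = highest replicate inhibition of at least 50% and at least 75% of replicates reaching 50%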;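 also: plate controls were DMSO neutral control for no effect and GW8510 at 10 µM for full effect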
dFosB activator – activators of mouse delta FosB homodimer. purified delta FosB, TAMRA-CDK5 oligo fluorescence polarization; percent of positive-control signal above neutral wells. 340,000 tested, 0.99% active. activation, % at 25 µM. P13346;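 active = mean activation above about 17%, with every replicate also reaching it, limit read from the data, passing the limit was not always enough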
DYRK1A inh – Dyrk1A (rat) kinase inhibition; ADP-Glo luminescence, NFATc1 peptide; inhibition, % at 12.5 µM; 310,000 tested, 0.43% active; Q63470; in the data active = inhibition above about 50%;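 also: plate controls were vehicle with enzyme for no effect and no enzyme for full effect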
SMARCA2 act – increases SMARCA2 function in MMTV reporter cells; MG213 cells, MMTV-luciferase reporter, dexamethasone, overnight; activation, % at 9.1 µM; 370,000 tested, 1% active; AID 652017; in the data active = activation above about 7.8%;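 also: 0% = vehicle wells and 100% = reference activator wells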
esBAF inh – blocks esBAF chromatin remodeling in mouse ES cells | 350,000 tested, 2% active | reporter increase, % at 12.5 µM | Bmi1-luciferase knock-in reporter, 24 h; 100% = twice the neutral-well signal | AID 602393; in the data active = activation above about 40%;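 also: 0% = median of the plate's neutral control wells and 100% = double that signal; a rise in the Bmi1 reporter signal indicates esBAF inhibition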
Starred values were filed as active, the others as inactive; / = no result given. In the library only some 3.2% were active in any assay of this set; here they are far more common.

SMILES	Rtt109 HAT inh	CDK5 p35 inh	dFosB activator	DYRK1A inh	SMARCA2 act	esBAF inh
C[C@@H]1CN([C@@H](C)CO)C(=O)c2cc(NS(=O)(=O)c3ccc(F)cc3)ccc2O[C@@H]1CN(C)Cc1ccncc1	/	/	/	/	/	-3.2
O=C(N[C@@H]1CC[C@@H](CCn2cc(-c3ccccc3F)nn2)O[C@H]1CO)c1ccc2c(c1)OCO2	/	/	/	/	/	8.0
Cc1cccc2cc3ccccc3nc12	-1.5	-0.3	-3.8	/	-2.9	/
COc1ccc(C(=O)c2sc(Nc3ccc(NC(C)=O)cc3)nc2C)cc1	6.8	-1.0	-2.4	6.2	-5.7	9.5
CC(C)NC(=O)N[C@H]1C=C[C@H](CC(=O)NC2Cc3ccccc3C2)O[C@@H]1CO	/	/	/	/	/	0.6
Nc1nnnn1/N=C/C(Br)=C/c1ccccc1	3.1	-0.7	0.7	-0.8	-10.0	52.9*
C[C@@H]1CCCCO[C@@H](CN(C)S(C)(=O)=O)[C@H](C)CN([C@@H](C)CO)C(=O)c2cc(NC(=O)c3ccncc3)ccc2O1	/	/	/	/	/	-2.8
O=c1oc2cc(OCc3ccc(F)cc3F)ccc2cc1-c1ccccn1	/	-1.9	3.8	-0.9	-2.6	45.3*
O=C(COC(=O)c1ccc(N2CCCC2=O)cc1)c1ccccc1	2.1	-4.3	-9.3	2.7	0.7	44.9*
O=C(Nc1cc(-c2ccccc2)cs1)c1ccco1	5.5	1.8	-1.3	3.3	3.2	67.0*
CC1Cc2cc(S(=O)(=O)N3CCC(C(=O)N(C)Cc4ccco4)CC3)ccc2N1C(=O)C1CCC1 (stereo unspecified)	50.2*	0.8	-6.3	-1.5	-4.7	-0.1
COc1ccc(-c2csc(NCc3ccco3)n2)cc1C	-2.2	1.0	5.8	6.4	/	65.9*
C[C@H](CO)N1C[C@H](C)[C@H](CN(C)Cc2cccc(F)c2)Oc2ncc(-c3cccc(F)c3)cc2C1=O	/	/	/	/	/	-4.8
COc1ccc(NC(=O)CSc2ccccc2)c(OC)c1	25.1	0.8	-4.5	5.4	5.6	55.6*
CCCC(=O)Nc1sc2c(c1C#N)CCCC2	-7.5	1.3	-2.8	/	2.1	52.7*
COc1cccc(NC(=O)Nc2ccncc2)c1	6.1	-1.1	-2.9	21.0	-1.4	/
COc1ccc2oc(=O)c(-c3nnc(N)s3)cc2c1	-57.7	1.9	1.6	12.8	4.1	/
CCOc1ccc(C(=O)CC(Sc2ccc(C)cc2)C(=O)O)cc1 (stereo unspecified)	15.8	-5.3	-5.4	1.0	3.9	-3.6
Cc1cc(C)n(-c2nc3ccccc3c(=O)n2OCC(=O)N(C)C)n1	-15.1	0.1	-4.9	-5.5	-0.1	-3.9
O=C(NCCn1cc(SCC(=O)N2CCOCC2)c2ccccc21)c1ccccc1	-6.0	0.5	-8.1	2.0	0.3	2.2
CCCCC(=O)/C=C/n1c(=S)oc2ccccc21	-3.2	-0.8	-5.3	-3.5	3.3	64.9*
CN=c1nc(-c2ccccc2)n(-c2ccccc2)s1	1.2	0.6	3.3	9.6	0.6	54.7*
COC(=O)c1c(-c2ccc(Br)cc2)noc1N	2.9	-0.3	-4.3	6.3	0.0	56.1*
Cc1ccc(CNc2nc(C)cs2)cc1	10.6	0.7	-0.8	6.8	3.5	45.8*
O=C(NCc1ccccc1C(F)(F)F)c1cccc2c1C(=O)c1ccc(N3CCC(N4CCCCC4)CC3)cc1S2(=O)=O	/	/	/	/	19.6*	-5.6
SMILES	Rtt109 HAT inh	CDK5 p35 inh	dFosB activator	DYRK1A inh	SMARCA2 act	esBAF inh
COc1ccc(/C(C)=N/NC(=O)c2ccccc2N)cc1	13.1	1.0	-9.9	13.6	7.9*	23.9
COc1ccc(S(=O)(=O)N(C)C[C@H]2Oc3c(NC(=O)Nc4ccc5c(c4)OCO5)cccc3C(=O)N([C@@H](C)CO)C[C@@H]2C)cc1	/	/	/	/	/	3.2
C[C@@H]1CN([C@H](C)CO)S(=O)(=O)c2ccc(C#Cc3cccc(F)c3)cc2O[C@@H]1CN(C)CC1CC1	/	/	/	/	/	-7.6
COC(=O)C(Cc1ccc(OC(=O)c2ccc(C(F)(F)F)cc2)cc1)N1Cc2ccccc2C1=O (stereo unspecified)	-4.5	-4.8	-5.2	2.0	/	46.5*
COc1cc2c(cc1NC(=O)c1cccnc1)oc1ccccc12	-9.7	-1.9	1.5	2.8	3.3	72.3*
COCOc1ccc(-c2cc(=O)c3c(O)cc(OCOC)cc3o2)cc1	6.6	-0.3	1.8	-11.8	7.6	88.5*
COc1ccc(-c2nc(N)nc(N)n2)c(O)c1	2.5	4.4	-0.6	7.2	4.8	47.9*
Cc1cccc(C)c1OCC(=O)N/N=C/c1cccnc1	2.0	-0.2	-4.6	2.3	2.2	3.0
C=CCn1cccc(C(=O)Nc2ccc(OC)c(OC)c2)c1=O	6.6	-0.6	0.2	2.2	1.7	/
NC(=O)NC(=O)Nc1ccccc1Cl	-3.1	5.3	0.0	18.9	-2.3	-2.2
CN(C)CCCNC(=O)C[C@@H]1CC[C@H](NC(=O)Cc2cccnc2)[C@H](CO)O1	/	/	/	/	/	-6.8
O=C([C@@H]1[C@@H](CO)[C@@H]2Cn3c(ccc(C4=CCCCC4)c3=O)[C@@H]2N1Cc1nccs1)N1CCCCC1	/	/	/	/	/	-0.1
C[C@@H]1CCCCO[C@H](CN(C)C(=O)Nc2ccc(F)cc2)[C@@H](C)CN([C@@H](C)CO)C(=O)c2cc(NS(=O)(=O)c3ccc(F)cc3)ccc2O1	/	/	/	/	/	5.0
CC(C)NC(=O)N(C)C[C@@H]1Oc2cc(C#Cc3ccccn3)ccc2S(=O)(=O)N([C@@H](C)CO)C[C@@H]1C	/	/	/	/	/	0.1
O=C(Nc1ccccc1F)C(=O)Nc1cccc2ccccc12	-4.4	-1.5	8.5	5.6	0.7	62.5*
COc1ccccc1N(C(=O)c1snc(C(N)=O)c1N)C(C(=O)NC1CCCCC1)c1cccc(OC)c1OC (stereo unspecified)	53.3*	-0.7	-14.3	-6.0	-1.6	0.2
Fc1cccc(F)c1/C=N/N1CCOCC1	1.5	0.3	-3.0	-1.9	7.9*	/
CCOC(=O)C1CCN(S(=O)(=O)c2ccc3c(c2)CC(C)N3C(=O)C2CCC2)CC1 (stereo unspecified)	53.5*	1.6	-0.9	2.3	-1.6	2.3
O=C(Cc1ccc(Br)cc1)c1ccc(O)cc1O	2.0	0.5	-4.2	8.6	3.7	59.6*
C[C@@H]1CCCCO[C@H](CN(C)CC2CC2)[C@H](C)CN([C@H](C)CO)C(=O)c2cc(N(C)C)ccc2O1	/	/	/	/	/	3.1
Cc1ccc(N2C(=O)c3ccc(N)cc3C2=O)cc1	-13.2	-0.6	3.6	4.8	6.0	66.9*
Cc1cc(C)c2c(=O)[nH]c(SCC(=O)Nc3ccccc3)nc2n1	0.1	-0.2	-7.7	0.6	-0.9	-3.9
O=C1NC(=S)CN1c1ccccc1	140.7*	3.0	11.5	-0.1	1.8	/
N#Cc1ccsc1NC(=O)COC(=O)c1ccc(NC(N)=O)cc1	-3.6	0.6	-10.8	/	4.1	47.6*
C[C@H](CO)N1C[C@H](C)[C@H](CN(C)C)Oc2cc(C#CC3(O)CCCC3)ccc2S1(=O)=O	/	/	/	/	/	-8.2
CC(=O)c1ccc(-c2nnc(CCC(=O)N3CCCC(C(=O)CC(C)C)C3)o2)s1 (stereo unspecified)	-1.9	/	-11.4	/	3.8	83.5*
